# Legend:
# Assay in all cases: DAPPL (digital affinity profiling via proximity ligation, sequencing); 10 mM Tris-HCl pH 7.5, 50 mM NaCl, 1 mM DTT, 4% glycerol, room temperature, 30 min; GST-TFs on glutathione beads, 16-mer random dsDNA library, 0.1% formaldehyde crosslink after washing; high values mean tight binding
# FLI1 = target: T1, FLI1 (Homo sapiens, UniProt Q01543 1-452); conditions: protein: recombinant; tags: N-terminal GST; dsDNA, one strand shown
# T1 sequence: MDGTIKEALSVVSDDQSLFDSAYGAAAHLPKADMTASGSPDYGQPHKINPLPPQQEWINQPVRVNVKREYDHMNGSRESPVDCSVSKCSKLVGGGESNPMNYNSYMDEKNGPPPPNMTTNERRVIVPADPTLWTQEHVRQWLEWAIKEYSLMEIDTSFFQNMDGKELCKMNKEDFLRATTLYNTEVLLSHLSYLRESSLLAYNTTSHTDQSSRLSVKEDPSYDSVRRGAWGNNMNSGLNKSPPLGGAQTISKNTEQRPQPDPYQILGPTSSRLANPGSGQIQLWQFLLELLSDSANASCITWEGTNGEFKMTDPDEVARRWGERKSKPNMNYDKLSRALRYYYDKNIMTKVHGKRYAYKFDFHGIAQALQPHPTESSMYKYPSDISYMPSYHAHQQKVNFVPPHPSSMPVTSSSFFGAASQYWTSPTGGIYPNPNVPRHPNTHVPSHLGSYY
# Outline: (§1)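 GST fusions of human transcription factors were expressed in yeast and captured with glutathione beads. Once given DNA barcodes and pooled alongside a tag-only sample, they were incubated for 30 min at room temperature with 200 nmole of a random double-stranded 16-mer DNA library in Tris/NaCl/DTT/glycerol buffer, then washed, crosslinked (0.1% formaldehyde), proximity-ligated, PCR-amplified and sequenced on an Illumina NextSeq500. The binding signal of each hexamer is its read frequency for a factor divided by its frequency for the tag-only sample.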
# ELK1 = target: T2, ELK1 (Homo sapiens, UniProt P19419 1-428); conditions: protein: recombinant; tags: N-terminal GST; dsDNA, one strand shown
# T2 sequence: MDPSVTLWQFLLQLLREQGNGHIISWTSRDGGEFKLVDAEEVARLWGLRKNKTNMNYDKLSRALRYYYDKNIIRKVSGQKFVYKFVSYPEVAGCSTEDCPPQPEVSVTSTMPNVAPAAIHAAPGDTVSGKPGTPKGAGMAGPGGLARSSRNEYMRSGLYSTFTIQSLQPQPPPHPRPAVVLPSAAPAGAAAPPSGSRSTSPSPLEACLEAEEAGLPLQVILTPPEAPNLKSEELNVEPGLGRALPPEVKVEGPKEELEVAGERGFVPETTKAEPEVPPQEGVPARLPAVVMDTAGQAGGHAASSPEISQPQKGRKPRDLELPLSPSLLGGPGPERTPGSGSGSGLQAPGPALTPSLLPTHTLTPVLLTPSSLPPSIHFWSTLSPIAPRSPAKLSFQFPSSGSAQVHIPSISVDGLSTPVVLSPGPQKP
# Outline: as §1
# GABPA = target: T3, GABPA (Homo sapiens, UniProt Q06546 1-454); conditions: protein: recombinant; tags: N-terminal GST; dsDNA, one strand shown
# T3 sequence: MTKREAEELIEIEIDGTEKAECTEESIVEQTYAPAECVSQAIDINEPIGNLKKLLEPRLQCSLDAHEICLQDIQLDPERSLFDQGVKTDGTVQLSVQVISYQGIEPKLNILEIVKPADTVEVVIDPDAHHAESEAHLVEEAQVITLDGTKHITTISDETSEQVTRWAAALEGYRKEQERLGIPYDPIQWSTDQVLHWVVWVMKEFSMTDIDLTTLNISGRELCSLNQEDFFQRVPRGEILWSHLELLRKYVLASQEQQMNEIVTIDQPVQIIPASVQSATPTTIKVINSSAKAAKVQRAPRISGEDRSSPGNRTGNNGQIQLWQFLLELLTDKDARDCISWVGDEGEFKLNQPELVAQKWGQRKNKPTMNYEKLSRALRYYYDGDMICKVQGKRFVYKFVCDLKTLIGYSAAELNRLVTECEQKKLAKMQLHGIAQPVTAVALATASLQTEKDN
# Outline: as §1
# ERG = target: T4, ERG (Homo sapiens, UniProt P11308 1-479); conditions: protein: recombinant; tags: N-terminal GST; dsDNA, one strand shown
# T4 sequence: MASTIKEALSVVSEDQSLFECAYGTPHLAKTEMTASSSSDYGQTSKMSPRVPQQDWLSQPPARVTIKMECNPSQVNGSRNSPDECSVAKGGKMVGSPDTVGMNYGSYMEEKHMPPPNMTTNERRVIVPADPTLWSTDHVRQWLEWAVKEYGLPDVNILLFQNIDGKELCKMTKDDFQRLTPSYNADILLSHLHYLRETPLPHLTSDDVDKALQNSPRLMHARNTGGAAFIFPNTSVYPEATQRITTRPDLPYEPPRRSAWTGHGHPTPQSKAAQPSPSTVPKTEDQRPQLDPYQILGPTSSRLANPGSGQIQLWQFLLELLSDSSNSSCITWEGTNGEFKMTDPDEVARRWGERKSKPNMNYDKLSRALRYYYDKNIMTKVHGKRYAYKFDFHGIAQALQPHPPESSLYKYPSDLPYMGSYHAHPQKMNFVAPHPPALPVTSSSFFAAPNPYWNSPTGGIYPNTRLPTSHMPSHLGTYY
# Outline: as §1
# ELF1 = ELF1 (Homo sapiens, UniProt P32519 1-619); conditions: protein: recombinant; tags: N-terminal GST; dsDNA, one strand shown
# Chain of ELF1 (P32519 whole entry): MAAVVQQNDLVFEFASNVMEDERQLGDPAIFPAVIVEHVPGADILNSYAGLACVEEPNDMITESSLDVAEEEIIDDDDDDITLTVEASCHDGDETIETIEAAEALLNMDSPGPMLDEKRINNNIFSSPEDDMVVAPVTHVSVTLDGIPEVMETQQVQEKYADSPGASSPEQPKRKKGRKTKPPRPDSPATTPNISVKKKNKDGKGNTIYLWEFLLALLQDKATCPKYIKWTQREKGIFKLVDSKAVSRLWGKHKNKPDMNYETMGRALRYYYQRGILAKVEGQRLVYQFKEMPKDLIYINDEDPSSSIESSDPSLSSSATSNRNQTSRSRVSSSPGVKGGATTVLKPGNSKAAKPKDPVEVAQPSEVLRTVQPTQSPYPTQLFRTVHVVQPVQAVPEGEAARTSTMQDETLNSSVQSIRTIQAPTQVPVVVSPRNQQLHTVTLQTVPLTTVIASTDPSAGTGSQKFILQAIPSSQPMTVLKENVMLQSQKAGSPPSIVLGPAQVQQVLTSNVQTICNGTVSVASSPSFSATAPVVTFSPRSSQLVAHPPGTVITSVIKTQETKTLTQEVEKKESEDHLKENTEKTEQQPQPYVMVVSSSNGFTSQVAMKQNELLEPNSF
# Outline: as §1
# EHF = target: T5, EHF (Homo sapiens, UniProt Q9NZC4 1-300); conditions: protein: recombinant; tags: N-terminal GST; dsDNA, one strand shown
# T5 sequence: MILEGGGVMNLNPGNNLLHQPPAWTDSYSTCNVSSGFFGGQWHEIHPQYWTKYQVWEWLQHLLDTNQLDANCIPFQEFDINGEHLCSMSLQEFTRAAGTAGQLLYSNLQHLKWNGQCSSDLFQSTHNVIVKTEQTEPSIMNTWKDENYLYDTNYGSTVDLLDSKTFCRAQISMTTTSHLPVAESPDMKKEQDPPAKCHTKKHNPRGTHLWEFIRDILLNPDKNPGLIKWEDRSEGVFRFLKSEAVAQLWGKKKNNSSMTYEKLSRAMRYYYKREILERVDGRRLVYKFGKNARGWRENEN
# Outline: as §1
# SPI1 = SPI1 (Homo sapiens, UniProt P17947 1-270); conditions: protein: recombinant; tags: N-terminal GST; dsDNA, one strand shown
# Outline: as §1
# SPIB = SPIB (Homo sapiens, UniProt Q01892 1-262); conditions: protein: recombinant; tags: N-terminal GST; dsDNA, one strand shown
# Chain of SPIB (Q01892 whole entry): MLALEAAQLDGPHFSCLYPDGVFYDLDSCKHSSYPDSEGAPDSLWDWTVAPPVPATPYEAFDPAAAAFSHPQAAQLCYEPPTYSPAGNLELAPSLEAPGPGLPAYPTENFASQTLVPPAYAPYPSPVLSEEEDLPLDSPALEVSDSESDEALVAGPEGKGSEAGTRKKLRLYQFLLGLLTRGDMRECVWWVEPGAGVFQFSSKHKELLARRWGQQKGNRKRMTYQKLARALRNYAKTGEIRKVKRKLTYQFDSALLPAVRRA
# Outline: as §1
# ELK3 = target: T6, ELK3 (Homo sapiens, UniProt P41970 1-407); conditions: protein: recombinant; tags: N-terminal GST; dsDNA, one strand shown
# T6 sequence: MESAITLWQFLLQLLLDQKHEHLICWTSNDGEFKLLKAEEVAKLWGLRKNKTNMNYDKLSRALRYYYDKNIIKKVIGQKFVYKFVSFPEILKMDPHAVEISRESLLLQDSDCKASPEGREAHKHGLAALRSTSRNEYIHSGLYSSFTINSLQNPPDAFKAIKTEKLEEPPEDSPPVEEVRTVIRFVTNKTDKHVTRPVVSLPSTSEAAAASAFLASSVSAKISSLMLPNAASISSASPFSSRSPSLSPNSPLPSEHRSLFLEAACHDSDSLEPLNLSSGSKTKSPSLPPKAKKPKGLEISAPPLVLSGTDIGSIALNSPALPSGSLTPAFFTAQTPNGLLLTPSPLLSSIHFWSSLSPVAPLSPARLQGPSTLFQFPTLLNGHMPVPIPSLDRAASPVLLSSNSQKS
# Outline: as §1
# FEV = target: T7, FEV (Homo sapiens, UniProt Q99581 1-238); conditions: protein: recombinant; tags: N-terminal GST; dsDNA, one strand shown
# T7 sequence: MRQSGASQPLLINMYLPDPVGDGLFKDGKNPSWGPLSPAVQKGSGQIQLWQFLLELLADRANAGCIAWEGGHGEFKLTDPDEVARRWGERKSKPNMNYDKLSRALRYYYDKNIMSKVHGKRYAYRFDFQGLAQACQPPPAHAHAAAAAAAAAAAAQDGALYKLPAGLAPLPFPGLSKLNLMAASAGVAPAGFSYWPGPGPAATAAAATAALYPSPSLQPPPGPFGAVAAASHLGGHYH
# Outline: as §1
# ETV5 = ETV5 (Homo sapiens, UniProt P41161 1-510); conditions: protein: recombinant; tags: N-terminal GST; dsDNA, one strand shown
# Chain of ETV5 (P41161 whole entry): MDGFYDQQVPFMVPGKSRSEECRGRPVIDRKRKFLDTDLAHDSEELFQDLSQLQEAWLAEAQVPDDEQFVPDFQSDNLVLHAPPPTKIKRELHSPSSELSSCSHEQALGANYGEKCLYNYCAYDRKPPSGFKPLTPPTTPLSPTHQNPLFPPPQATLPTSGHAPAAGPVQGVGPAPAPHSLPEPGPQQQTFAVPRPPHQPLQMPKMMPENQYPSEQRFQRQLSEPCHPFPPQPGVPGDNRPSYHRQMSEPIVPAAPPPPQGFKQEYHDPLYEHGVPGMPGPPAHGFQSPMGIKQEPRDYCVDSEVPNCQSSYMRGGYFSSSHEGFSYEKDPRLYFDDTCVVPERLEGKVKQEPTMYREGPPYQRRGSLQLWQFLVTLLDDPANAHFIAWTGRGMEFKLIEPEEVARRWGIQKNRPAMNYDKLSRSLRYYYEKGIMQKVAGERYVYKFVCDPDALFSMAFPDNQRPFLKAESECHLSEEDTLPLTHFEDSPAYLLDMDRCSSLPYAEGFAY
# Outline: as §1
# HSF1 = HSF1 (Homo sapiens, UniProt Q00613 1-529); conditions: protein: recombinant; tags: N-terminal GST; chain copies: 3; dsDNA, one strand shown
# Chain of HSF1 (Q00613 whole entry): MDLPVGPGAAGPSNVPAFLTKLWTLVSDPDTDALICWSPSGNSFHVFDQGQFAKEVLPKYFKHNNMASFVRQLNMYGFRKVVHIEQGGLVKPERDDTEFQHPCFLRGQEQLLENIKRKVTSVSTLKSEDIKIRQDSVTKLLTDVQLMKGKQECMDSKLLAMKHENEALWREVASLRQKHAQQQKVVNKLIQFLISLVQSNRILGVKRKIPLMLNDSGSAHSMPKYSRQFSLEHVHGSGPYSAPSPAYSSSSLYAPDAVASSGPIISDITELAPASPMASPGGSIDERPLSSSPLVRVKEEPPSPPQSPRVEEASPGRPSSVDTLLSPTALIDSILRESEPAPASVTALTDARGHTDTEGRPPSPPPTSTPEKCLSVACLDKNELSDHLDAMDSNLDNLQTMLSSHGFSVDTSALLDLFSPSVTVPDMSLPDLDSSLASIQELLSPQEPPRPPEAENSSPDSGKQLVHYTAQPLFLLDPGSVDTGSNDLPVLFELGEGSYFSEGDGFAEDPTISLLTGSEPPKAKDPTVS
# Outline: as §1
# SPIC = target: T8, SPIC (Homo sapiens, UniProt Q8N5J4 1-248); conditions: protein: recombinant; tags: N-terminal GST; dsDNA, one strand shown
# T8 sequence: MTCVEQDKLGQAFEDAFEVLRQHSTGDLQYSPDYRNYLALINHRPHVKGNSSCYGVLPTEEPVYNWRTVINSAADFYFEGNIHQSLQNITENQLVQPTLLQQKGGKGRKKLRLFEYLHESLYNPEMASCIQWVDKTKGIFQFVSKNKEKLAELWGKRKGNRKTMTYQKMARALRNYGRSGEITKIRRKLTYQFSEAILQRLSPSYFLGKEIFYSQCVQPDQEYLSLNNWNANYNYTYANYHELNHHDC
# Outline: as §1
# ELF4 = ELF4 (Homo sapiens, UniProt Q99607 1-663); conditions: protein: recombinant; tags: N-terminal GST; dsDNA, one strand shown
# Chain of ELF4 (Q99607 whole entry): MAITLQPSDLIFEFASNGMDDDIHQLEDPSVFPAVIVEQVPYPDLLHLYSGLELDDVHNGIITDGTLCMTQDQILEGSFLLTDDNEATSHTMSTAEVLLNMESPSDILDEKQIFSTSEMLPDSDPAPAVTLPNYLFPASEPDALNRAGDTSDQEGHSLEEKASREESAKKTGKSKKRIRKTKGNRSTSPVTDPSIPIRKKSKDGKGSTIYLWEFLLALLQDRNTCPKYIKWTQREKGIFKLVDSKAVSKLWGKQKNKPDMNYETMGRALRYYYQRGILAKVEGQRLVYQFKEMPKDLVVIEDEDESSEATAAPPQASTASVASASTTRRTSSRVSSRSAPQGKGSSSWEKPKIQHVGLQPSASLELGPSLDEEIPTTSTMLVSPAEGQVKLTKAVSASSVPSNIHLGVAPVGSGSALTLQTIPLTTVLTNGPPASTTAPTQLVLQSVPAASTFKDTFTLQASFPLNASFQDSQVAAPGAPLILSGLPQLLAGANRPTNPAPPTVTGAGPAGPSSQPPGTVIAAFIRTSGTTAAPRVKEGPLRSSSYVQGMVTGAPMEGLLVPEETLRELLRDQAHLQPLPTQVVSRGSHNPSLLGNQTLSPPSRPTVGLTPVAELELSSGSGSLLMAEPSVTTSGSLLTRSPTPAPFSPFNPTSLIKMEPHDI
# Outline: as §1
# ELK4 = target: T9, ELK4 (Homo sapiens, UniProt P28324-2 1-405); conditions: protein: recombinant; tags: N-terminal GST; dsDNA, one strand shown
# T9 sequence: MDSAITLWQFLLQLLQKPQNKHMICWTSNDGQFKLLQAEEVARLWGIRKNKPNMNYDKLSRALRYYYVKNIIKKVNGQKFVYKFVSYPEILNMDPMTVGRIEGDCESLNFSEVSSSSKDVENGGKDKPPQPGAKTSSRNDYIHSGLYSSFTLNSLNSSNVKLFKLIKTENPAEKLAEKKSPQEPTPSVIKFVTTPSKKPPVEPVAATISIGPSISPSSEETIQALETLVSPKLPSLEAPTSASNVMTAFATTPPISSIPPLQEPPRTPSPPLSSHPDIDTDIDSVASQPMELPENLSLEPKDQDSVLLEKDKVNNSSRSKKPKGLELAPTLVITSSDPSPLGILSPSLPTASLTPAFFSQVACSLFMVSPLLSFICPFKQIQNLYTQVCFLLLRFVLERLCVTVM
# Outline: as §1
# ETV2 = target: T10, ETV2 (Homo sapiens, UniProt O00321 1-342); conditions: protein: recombinant; tags: N-terminal GST; dsDNA, one strand shown
# T10 sequence: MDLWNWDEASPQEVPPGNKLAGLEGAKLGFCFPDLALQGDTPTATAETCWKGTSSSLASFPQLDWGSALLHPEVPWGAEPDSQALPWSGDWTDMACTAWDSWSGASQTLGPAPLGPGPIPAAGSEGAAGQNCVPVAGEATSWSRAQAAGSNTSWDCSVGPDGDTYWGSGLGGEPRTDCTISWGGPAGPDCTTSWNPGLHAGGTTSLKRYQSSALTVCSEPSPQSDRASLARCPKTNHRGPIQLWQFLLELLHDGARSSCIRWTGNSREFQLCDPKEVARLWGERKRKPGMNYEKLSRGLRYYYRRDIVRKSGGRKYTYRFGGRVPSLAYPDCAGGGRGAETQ
# Outline: as §1
# ELF3 = target: T11, ELF3 (Homo sapiens, UniProt P78545 1-371); conditions: protein: recombinant; tags: N-terminal GST; dsDNA, one strand shown
# T11 sequence: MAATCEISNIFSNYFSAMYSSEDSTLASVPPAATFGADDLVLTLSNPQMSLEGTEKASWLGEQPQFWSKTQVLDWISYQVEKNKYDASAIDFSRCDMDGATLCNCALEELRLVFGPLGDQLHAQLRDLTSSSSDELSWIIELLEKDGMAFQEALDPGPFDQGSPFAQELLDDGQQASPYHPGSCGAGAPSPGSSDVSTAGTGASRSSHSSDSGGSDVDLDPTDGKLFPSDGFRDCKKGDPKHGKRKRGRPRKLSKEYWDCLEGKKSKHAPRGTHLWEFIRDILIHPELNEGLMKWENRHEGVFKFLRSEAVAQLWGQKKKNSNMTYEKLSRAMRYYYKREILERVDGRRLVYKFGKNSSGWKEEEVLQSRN
# Outline: as §1
# CRX = CRX (Homo sapiens, UniProt O43186 1-299); conditions: protein: recombinant; tags: N-terminal GST; dsDNA, one strand shown
# Chain of CRX (O43186 whole entry): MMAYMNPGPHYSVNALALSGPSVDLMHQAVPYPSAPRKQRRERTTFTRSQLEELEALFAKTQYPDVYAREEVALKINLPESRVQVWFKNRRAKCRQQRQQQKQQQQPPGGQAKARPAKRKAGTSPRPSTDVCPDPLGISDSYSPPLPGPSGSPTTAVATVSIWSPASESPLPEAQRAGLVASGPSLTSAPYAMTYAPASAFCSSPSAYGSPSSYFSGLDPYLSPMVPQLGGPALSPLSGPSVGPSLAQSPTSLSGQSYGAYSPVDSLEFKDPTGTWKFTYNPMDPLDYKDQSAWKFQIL
# Outline: as §1
# ETV1 = ETV1 (Homo sapiens, UniProt P50549 1-477); conditions: protein: recombinant; tags: N-terminal GST; dsDNA, one strand shown
# Chain of ETV1 (P50549 whole entry): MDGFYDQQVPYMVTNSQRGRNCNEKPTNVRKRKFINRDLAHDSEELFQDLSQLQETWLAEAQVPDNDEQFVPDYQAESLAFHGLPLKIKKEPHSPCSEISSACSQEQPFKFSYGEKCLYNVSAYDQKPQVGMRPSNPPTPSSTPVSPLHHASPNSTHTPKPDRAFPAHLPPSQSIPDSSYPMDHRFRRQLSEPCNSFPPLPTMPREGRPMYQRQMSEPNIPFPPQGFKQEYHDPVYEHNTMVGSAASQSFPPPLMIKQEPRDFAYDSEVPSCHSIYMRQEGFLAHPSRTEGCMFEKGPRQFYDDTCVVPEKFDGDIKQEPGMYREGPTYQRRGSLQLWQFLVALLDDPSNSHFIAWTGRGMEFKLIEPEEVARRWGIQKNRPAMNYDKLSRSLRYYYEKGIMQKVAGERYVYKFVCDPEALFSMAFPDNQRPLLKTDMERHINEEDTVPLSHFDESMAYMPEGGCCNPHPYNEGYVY
# Outline: as §1
sequence,measurement,setting,value
TACATG,binding signal,FLI1,"1.24 fold enrichment (6-mer frequency, TF over GST control)"
same,binding signal,ELK1,"1.09 fold enrichment (6-mer frequency, TF over GST control)"
same,binding signal,GABPA,"1.14 fold enrichment (6-mer frequency, TF over GST control)"
same,binding signal,ERG,"1.2 fold enrichment (6-mer frequency, TF over GST control)"
same,binding signal,ELF1,"1.27 fold enrichment (6-mer frequency, TF over GST control)"
same,binding signal,EHF,"1.18 fold enrichment (6-mer frequency, TF over GST control)"
same,binding signal,SPI1,"1.26 fold enrichment (6-mer frequency, TF over GST control)"
same,binding signal,SPIB,"1.16 fold enrichment (6-mer frequency, TF over GST control)"
same,binding signal,ELK3,"1.3 fold enrichment (6-mer frequency, TF over GST control)"
same,binding signal,FEV,"1.12 fold enrichment (6-mer frequency, TF over GST control)"
same,binding signal,ETV5,"1.26 fold enrichment (6-mer frequency, TF over GST control)"
same,binding signal,HSF1,"1.08 fold enrichment (6-mer frequency, TF over GST control)"
same,binding signal,SPIC,"1.17 fold enrichment (6-mer frequency, TF over GST control)"
same,binding signal,ELF4,"1.29 fold enrichment (6-mer frequency, TF over GST control)"
same,binding signal,ELK4,"1.24 fold enrichment (6-mer frequency, TF over GST control)"
same,binding signal,ETV2,"1.24 fold enrichment (6-mer frequency, TF over GST control)"
same,binding signal,ELF3,"1.28 fold enrichment (6-mer frequency, TF over GST control)"
same,binding signal,CRX,"1.09 fold enrichment (6-mer frequency, TF over GST control)"
same,binding signal,ETV1,"1.21 fold enrichment (6-mer frequency, TF over GST control)"

# — publication PMC7862700, “An all-to-all approach to the identification of sequence-specific readers for epigenetic DNA modifications on cytosine”
